What all share (assay): NCI-60 one-dose screen, 48 h (100 = growth as untreated, 0 = no growth, -100 = all killed)
What all share (conditions): 10 µM unless noted

The subject of assay [1] is NCI-H23 lung.
The subject of assay [2] is NCI-H226 lung.
In assay [3] the test system is NCI-H322M lung.
Assay [4] relates to HOP-62 NSCLC.
The subject of assay [5] is NCI-H460 lung.
The test system of assay [6] is HOP-92 NSCLC.
Assay [7] deals with NCI-H522 lung.
The subject of assay [8] is A549/ATCC NSCLC.
Assay [9] has as its system 786-0 renal.
Assay [10] deals with COLO 205 colon.

About 83,000 compounds went through this panel and 20% of them were active in at least one assay; those are over-represented in the sample as a whole.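 Single-concentration screen, 48 h exposure, 96-well plates. Endpoint: percent growth. Below 10 = active.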 A number with no mark means an inactive call. The source made the active and inactive calls.

Drawing on PubChem BioAssay (NCI), this text covers growth for 14 compounds.

With `CCN(CC)CCNc1ccc([N+](=O)[O-])c2sc3cc(Cl)ccc3c(=O)c12`, the growth was 63.5% in assay [1]; 84.9% in [2]; 53.9% in assay [3]; 57.7% in [4]; -17.8% (active) in assay [5]; 47.5% in [6]. Moreover, the growth in [7] was 49.4%; in assay [8] it was 52.9%; in assay [9] it was -80.3% (active); in assay [10], 60.1%.
As for `CC(Cl)(CCl)CS(=O)(=O)c1ccc(Cl)cc1` (stereo not given), the growth in assay [1] is 101%; in assay [2], 92.6%; in assay [3], 100%; in assay [4], 94.8%; in [5], 107%; in [6], 90%. Moreover, the growth in [7] is 92.9%; in [8], 88.9%; in [9], 102%; in assay [10] it was 106%.
`CCOC(=O)c1noc2c1CCc1cn(Cc3cc(OC)cc(OC)c3)cc1-2`: the growth is 97.6% in [1]; 101% in assay [2]; 102% in assay [3]; 95.6% in assay [4]; 109% in assay [5]; 104% in [6]. Further, the growth in assay [7] is 46.5%; in assay [8], 103%; in [9] it was 101%; in assay [10] it was 115%.
In the case of `O=C(NOC1OC(CO)C(O)C(O)C1O)Nc1ccccc1` (stereo not given), the growth in [1] is 104%; in assay [2], 90.5%; in [3], 101%; in assay [4], 93.2%; in [5], 103%; in assay [6], 91.1%. In addition, the growth in [7] was 84.9%; in [8], 106%; in assay [9], 107%; in assay [10] it was 95.8%.
Turning to `CCn1cc(/C=C2\Oc3cc(OCC#N)ccc3C2=O)c2cc(OC)ccc21`, the growth in assay [1] was 41.6%; in assay [2] it was 86.4%; in assay [3], 49.3%; in assay [4], 36.6%; in [5] it was 8.51% (active); in assay [6], 71.2%. Moreover, the growth is 56.7% in assay [7], 41.1% in assay [8], 38.3% in assay [9] and 8.22% (active) in assay [10].
Regarding `O=[N+]([O-])c1cccc(C(c2ccccc2)c2ccccc2)c1`, the growth in [1] was 87.5%; in assay [2], 76.9%; in assay [3], 90.6%; in [4], 88.7%; in assay [5], 87.5%; in assay [6], 63.9%. Moreover, the growth was 79.1% in [7], 87.7% in [8], 97.3% in [9] and 95.2% in assay [10].
Consider `NS(=O)(=O)c1ccc(CCN2C(=O)/C(=C\c3ccc(Cl)cc3)C=C2c2ccc(Oc3ccccc3)cc2)cc1`, for which the growth in assay [1] is 84%; in [2] it was 72.7%; in [3] it was 79.2%; in assay [4] it was 95.9%; in [5], 69%; in assay [6], 84.7%. Besides, the growth in assay [7] is 56.1%; in assay [8] it was 51.8%; in [9] it was 91.1%; in assay [10] it was 80%.
As for `CCC(C)Nc1ccc(N)cc1` (stereo not given), the growth in assay [1] was 5.04% (active); in assay [2], 42.5%; in assay [3] it was 53.3%; in assay [4], 11.6%; in assay [5] it was 9.41% (active); in assay [6], -24.5% (active). Besides, the growth is -25.2% (active) in [7], 11.8% in assay [8], -35.8% (active) in [9] and -57.2% (active) in [10].
As for `c1ccc(OCC[P+](c2ccccc2)(c2ccccc2)c2ccccc2)cc1`, the growth in assay [1] is 7.98% (active); in assay [2] it was 38.5%; in assay [3], 59.4%; in [4] it was 26.8%; in [5] it was 17.1%; in [6] it was -5.38% (active). Moreover, the growth was -9.67% (active) in [7], 30.9% in assay [8], 53.2% in [9] and 2.02% (active) in [10].
Turning to `CN(C)CCNc1nc2ccccc2c2c(=O)c3ccccc3sc12`, the growth was 31.8% in assay [1]; 36.5% in assay [2]; 43.1% in [3]; 21.7% in [4]; 1.33% (active) in assay [5]; 4.02% (active) in assay [6]. In addition, the growth in assay [7] is 14.4%; in assay [8] it was 13.2%; in assay [9], 28.6%; in [10], -79.6% (active).
Turning to `CSc1nc(N)nc2c1ncn2C`, the growth in [1] was 95.8%; in [2], 102%; in assay [3] it was 104%; in assay [4], 84.6%; in assay [5] it was 104%; in [6], 64.5%. Moreover, the growth in [7] is 78%; in assay [8], 84.5%; in [9], 90%; in [10] it was 94.5%.
With `CC(Cc1cccc(C(F)(F)F)c1)NCCOC(=O)c1ccccc1` (stereo not given), the growth is 101% in assay [1]; 98.3% in [2]; 100% in assay [3]; 102% in assay [4]; 114% in assay [5]; 114% in assay [6]. Also, the growth in assay [7] is 100%; in [8], 105%; in assay [9] it was 97.9%; in assay [10] it was 106%.
Take `C/C(=N/O)c1ccc(NC(=O)Cn2nc(-c3ccc(Cl)cc3)nc2N)cc1`: the growth was 92.7% in [1]; 82.9% in assay [2]; 92.4% in assay [3]; 88.8% in assay [4]; 100% in [5]; 99.2% in assay [6]. In addition, the growth is 68.7% in [7], 79.3% in assay [8], 109% in assay [9] and 101% in assay [10].
On to `COc1ccc(C(=O)NC(=O)Nc2ccc3c(c2)NC(=O)/C3=C\c2[nH]c(C)c(C(=O)O)c2C)c(F)c1`, for which the growth in [1] was 48.9%; in assay [2] it was 67.1%; in assay [3] it was 45%; in assay [4] it was 64.9%; in [5], 69.8%; in assay [6], 63.9%. Further, the growth in assay [7] is 37.8%; in assay [8], 47.6%; in assay [9], 35%; in [10] it was 88.6%.
